± gives the standard deviation of the averaged measurements.

MurC, sequence (C4ZRI6 whole entry, looked up): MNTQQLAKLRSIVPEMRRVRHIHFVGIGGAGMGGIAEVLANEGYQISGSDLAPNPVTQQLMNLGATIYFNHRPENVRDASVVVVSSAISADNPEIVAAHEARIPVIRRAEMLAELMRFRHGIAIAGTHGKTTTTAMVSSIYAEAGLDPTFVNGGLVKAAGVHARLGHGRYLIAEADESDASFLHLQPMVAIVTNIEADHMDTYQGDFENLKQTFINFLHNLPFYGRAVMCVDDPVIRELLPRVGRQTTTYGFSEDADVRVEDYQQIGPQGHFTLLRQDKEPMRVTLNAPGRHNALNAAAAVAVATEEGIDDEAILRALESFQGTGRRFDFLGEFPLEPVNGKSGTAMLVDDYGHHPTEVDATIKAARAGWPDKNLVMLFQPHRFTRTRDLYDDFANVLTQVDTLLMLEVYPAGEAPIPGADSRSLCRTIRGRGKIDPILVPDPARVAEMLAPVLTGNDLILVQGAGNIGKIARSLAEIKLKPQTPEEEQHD

This test concerns the target MurC (UniProt C4ZRI6). The test is described as follows: relative enzymatic activity vs untreated control (fraction); higher = less inhibition. To be noted: 100 µM; incubation time: 2 h at 37 C. Here is the method:
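In vitro enzymatic inhibition assays (ProFoldin kits) for 12 purified essential E. coli enzymes or complexes, each treated with 218 active antibacterial compounds at 100 µM for 2 h at 37°C. Read-outs were fluorescence or absorbance (phosphate detection, dye binding), converted to activity via standard curves and expressed relative to untreated DMSO controls.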
Regarding `CCCCCCCCCCCCC[N+](C)(C)Cc1ccccc1.O.[Cl-]`, the relative enzymatic activity was 0.556 ± 0.086.

Molecule `CCOC(=O)OC(C)OC(=O)C1N2C(=O)C(NC(=O)C(N)c3ccccc3)C2SC1(C)C.Cl` (stereo not given) came in with a relative enzymatic activity of 1.01 ± 0.035.

The molecule `CO/N=C(\C(=O)N[C@@H]1C(=O)N2C(C(=O)O)=C(C[N+]3(C)CCCC3)CS[C@H]12)c1csc(N)n1` gave a relative enzymatic activity of 0.8921 ± 0.007.

Take `CN1CCN(c2c(F)cc3c(=O)c(C(=O)O)cn4c3c2SCC4)CC1`: the relative enzymatic activity was 0.895 ± 0.076.

Consider `CC(=O)On1cc(F)c(=O)[nH]c1=O`, for which the relative enzymatic activity was found to be 1.07 ± 0.079.

Turning to `COC1=C(N)C(=O)c2nc(-c3nc(C(=O)O)c(C)c(-c4ccc(OC)c(OC)c4O)c3N)ccc2C1=O`, the relative enzymatic activity was 1.31 ± 0.37.

`CC(C)CCCC(=O)N[C@@H](CCNCS(=O)(=O)O)C(=O)N[C@H](C(=O)N[C@@H](CCNCS(=O)(=O)O)C(=O)N[C@H]1CCNC(=O)[C@H]([C@@H](C)O)NC(=O)[C@H](CCNCS(=O)(=O)O)NC(=O)[C@H](CCNCS(=O)(=O)O)NC(=O)[C@H](CC(C)C)NC(=O)[C@H](CC(C)C)NC(=O)[C@H](CCNCS(=O)(=O)O)NC1=O)[C@@H](C)O` gave a relative enzymatic activity of 1.16 ± 0.21.

As to `COC1(NC(=O)C2SC(=C(C(N)=O)C(=O)O)S2)C(=O)N2C(C(=O)O)=C(CSc3nnnn3C)CSC21` (stereo not given), the relative enzymatic activity came out at 0.978 ± 0.098.

`CN(C)CCC=C1c2ccccc2COc2ccc(CC(=O)O)cc21.Cl` gave a relative enzymatic activity of 0.905 ± 0.018.

Consider `Oc1c(Cl)cc(Cl)c2cccnc12`, for which the relative enzymatic activity came to 0.928 ± 0.088.

The molecule `CCC=C(C(=O)NC1C(=O)N2C(C(=O)OCOC(=O)C(C)(C)C)=C(COC(N)=O)CSC12)c1csc(N)n1.Cl` (stereo not given) registered a relative enzymatic activity of 0.843 ± 0.14.

For `CC1CN(c2c(F)c(F)c3c(=O)c(C(=O)O)cn(C4CC4)c3c2F)CC(C)N1` (stereo not given), the relative enzymatic activity turned out to be 0.891 ± 0.082.

Take `CC[C@H]1OC(=O)[C@H](C)[C@@H](O[C@H]2C[C@@](C)(OC)[C@@H](O)[C@H](C)O2)[C@H](C)[C@@H](O[C@@H]2O[C@H](C)C[C@H](N(C)C)[C@H]2O)[C@](C)(O)C[C@@H](C)C(=O)[C@H](C)[C@@H](O)[C@]1(C)O`: the relative enzymatic activity was found to be 0.959 ± 0.064.

In turn, `CCN1CCN(C(=O)NC(C(=O)NC2C(=O)N3C2SC(C)(C)C3C(=O)[O-])c2ccccc2)C(=O)C1=O.[Na+]` (stereo not given) had a relative enzymatic activity of 0.951 ± 0.086.

Turning to `Cc1c(N)nc([C@H](CC(N)=O)NC[C@H](N)C(N)=O)nc1C(=O)N[C@H](C(=O)N[C@H](C)[C@@H](O)[C@H](C)C(=O)N[C@H](C(=O)NCCc1nc(-c2nc(C(=O)NCCCNCCCCN)cs2)cs1)[C@@H](C)O)[C@@H](O[C@@H]1O[C@@H](CO)[C@@H](O)[C@H](O)[C@@H]1O[C@@H]1O[C@H](CO)[C@@H](O)[C@H](OC(N)=O)[C@@H]1O)c1c[nH]cn1`, the relative enzymatic activity worked out at 1.006 ± 0.0098.

The molecule `C/C(=C\C(=O)OCCCCCCCCC(=O)O)C[C@@H]1OC[C@H](C[C@@H]2O[C@H]2[C@@H](C)[C@H](C)O)[C@@H](O)[C@H]1O` returned a relative enzymatic activity of 0.891 ± 0.065.

As for `CS(=O)(=O)c1ccc(C(O)C(CF)NC(=O)C(Cl)Cl)cc1` (stereo not given), the relative enzymatic activity worked out at 1.04 ± 0.036.

On to `CC1C(NC(=O)C(=NOC(C)(C)C(=O)O)c2csc(N)n2)C(=O)N1S(=O)(=O)O` (stereo not given), for which the relative enzymatic activity turned out to be 1.016 ± 0.0098.

`COc1c(N2CC3CCCNC3C2)c(F)cc2c(=O)c(C(=O)O)cn(C3CC3)c12.Cl` (stereo not given) displayed a relative enzymatic activity of 1.01 ± 0.025.

`Cc1ccc(S(=O)(=O)O)cc1.NC1CCN(c2nc3c(cc2F)c(=O)c(C(=O)O)cn3-c2ccc(F)cc2F)C1.O` (stereo not given) showed a relative enzymatic activity of 0.988 ± 0.17.

In turn, `NC[C@H]1O[C@H](O[C@H]2[C@H](O)[C@@H](O[C@H]3O[C@H](CO)[C@@H](O)[C@H](N)[C@H]3O)[C@H](N)C[C@@H]2N)[C@H](N)[C@@H](O)[C@@H]1O` gave a relative enzymatic activity of 0.9682 ± 0.0015.

`CCC(C)C1NC(=O)C(CCNCS(=O)(=O)[O-])NC(=O)C(NC(=O)C(CCNCS(=O)(=O)[O-])NC(=O)C(NC(=O)C(CCNCS(=O)(=O)[O-])NC(=O)CCCCC(C)C)C(C)O)CCNC(=O)C(C(C)O)NC(=O)C(CCNCS(=O)(=O)[O-])NC(=O)C(CCNCS(=O)(=O)[O-])NC(=O)C(C(C)CC)NC1=O.[Na+].[Na+].[Na+].[Na+].[Na+]` (stereo not given) yielded a relative enzymatic activity of 1.05 ± 0.03.

Molecule `CCn1cc(C(=O)O)c(=O)c2cc(F)c(N3CCNCC3)nc21` came in with a relative enzymatic activity of 0.948 ± 0.15.

Consider `Cl.NC1CCN(c2c(F)cc3c(=O)c(C(=O)O)cn(C4CC4)c3c2Cl)C1` (stereo not given), for which the relative enzymatic activity was determined as 1.06 ± 0.063.

Molecule `CN(C)CCOC(c1ccccc1)c1ccccc1.Cn1c(=O)c2[nH]c(Cl)nc2n(C)c1=O` came in with a relative enzymatic activity of 1.02 ± 0.026.

The molecule `O=C(O)c1cn(C2CC2)c2cc(N3CCC(O)(COc4ccc(N5C[C@H](CO)OC5=O)cc4F)CC3)c(F)cc2c1=O` had a relative enzymatic activity of 1.38 ± 0.025.

Consider `CC[C@@H](C)CCCCC(=O)N[C@@H](CCN)C(=O)N[C@H](C(=O)N[C@@H](CCN)C(=O)N[C@H]1CCNC(=O)[C@H]([C@@H](C)O)NC(=O)[C@H](CCN)NC(=O)[C@H](CCN)NC(=O)[C@H](CC(C)C)NC(=O)[C@@H](Cc2ccccc2)NC(=O)[C@@H](CCN)NC1=O)[C@@H](C)O`, for which the relative enzymatic activity was found to be 1.03 ± 0.032.

Regarding `Cc1cc(O)c(C(=O)NC(C(=O)NC2C(=O)N3C(C(=O)O)=C(CSc4nnnn4C)CSC23)c2ccc(O)cc2)cn1` (stereo not given), the relative enzymatic activity amounted to 0.971 ± 0.12.

Molecule `Cl.O=C(O)c1cn(-c2ccc(F)cc2)c2cc(N3CCNCC3)c(F)cc2c1=O` returned a relative enzymatic activity of 0.836 ± 0.012.

For the molecule `COC12C(COC(N)=O)C3=C(C(=O)C(C)=C(N)C3=O)N1CC1NC12` (stereo not given), the relative enzymatic activity is 0.719 ± 0.092.

As to `Cl.N=C(N)n1cccn1`, the relative enzymatic activity stood at 0.968 ± 0.063.

In turn, `CC[C@@H]1OC(=O)[C@H](C)[C@@H](O[C@H]2C[C@@](C)(OC)[C@@H](O)[C@H](C)O2)[C@H](C)[C@@H](O[C@@H]2O[C@H](C)C[C@H](N(C)C)[C@H]2O)[C@](C)(O)C[C@@H](C)/C(=N\OCOCCOC)[C@H](C)[C@@H](O)[C@]1(C)O` displayed a relative enzymatic activity of 0.962 ± 0.064.

Turning to `CCn1cc(C(=O)O)c(=O)c2cc(F)c(N3CCN(C)CC3)cc21.CS(=O)(=O)O`, the relative enzymatic activity turned out to be 1.02 ± 0.013.

In turn, `CCC(C)CCCCC(=O)NC(CCN)C(=O)NC(C(=O)NC(CCN)C(=O)NC1CCNC(=O)C(C(C)O)NC(=O)C(CCN)NC(=O)C(CCN)NC(=O)C(CC(C)C)NC(=O)C(Cc2ccccc2)NC(=O)C(CCN)NC1=O)C(C)O.O=S(=O)(O)O` (stereo not given) returned a relative enzymatic activity of 0.986 ± 0.057.

Molecule `CC(C)[C@@H](CC[C@@H](C)[C@H]1CC[C@H]2[C@@H]3[C@H](O)C[C@H]4C[C@@H](NCCCNCCCCNCCCN)CC[C@]4(C)[C@H]3CC[C@]12C)OS(=O)(=O)O` showed a relative enzymatic activity of 1.05 ± 0.014.

`CN[C@@H]1[C@H](O)[C@H](NC)[C@H]2O[C@@]3(O)C(=O)C[C@@H](C)O[C@H]3O[C@@H]2[C@H]1O`: the relative enzymatic activity stood at 0.955 ± 0.11.

Turning to `CC1CCc2c(N3CCC(O)CC3)c(F)cc3c(=O)c(C(=O)O)cn1c23` (stereo not given), the relative enzymatic activity is 0.92 ± 0.079.

The molecule `Oc1ccc(Cl)c2cccnc12` had a relative enzymatic activity of 1.16 ± 0.16.

As for `CC[C@H]1OC(=O)[C@H](C)[C@@H](O[C@H]2C[C@@](C)(OC)[C@@H](O)[C@H](C)O2)[C@H](C)[C@@H](O[C@@H]2O[C@H](C)C[C@H](N(C)C)[C@H]2O)[C@](C)(O)C[C@@H](C)CN(C)[C@H](C)[C@@H](O)[C@]1(C)O`, the relative enzymatic activity was 1.06 ± 0.02.

Molecule `NCC1OC(OC2C(N)CC(N)C(OC3OC(CO)C(O)C(N)C3O)C2O)C(N)C(O)C1O.O=S(=O)(O)O` (stereo not given) returned a relative enzymatic activity of 1.04 ± 0.018.

The values above are taken from the supplement of paper PMC9446081.
